Some compounds were tested as several samples or in several runs, with calls that do not always agree. The source made the active and inactive calls. The calls were made as follows: active = hit-call score of the fitted dose curve at least 0.9, where 1 is the maximum; inactive = score below 0.9.
read-out: Thrombomodulin, THBD (gene 7056); experiment: BSK_3C_Thrombomodulin: BioMAP Diversity Plus: 3C Assay for Thrombomodulin Biomarker Activity (AID 2283029); settings: primary human endothelial cells (HUVEC); actives raise or lower the signal
Procedure: BSK_3C is a cell-based, multiplexed-readout assay that uses umbilical vein endothelium, a human vascular primary cell, with measurements taken at 24 hours after chemical dosing in a 96-well plate.BSK_3C_Thrombomodulin is an assay component measured in the BSK_3C assay. It measures Thrombomodulin antibody related to regulation of gene expression using ELISA technology.Data from the assay component BSK_3C_Thrombomodulin was analyzed into 1 assay endpoint. This assay endpoint, BSK_3C_Thrombomodulin, was analyzed with bidirectional fitting relative to DMSO as the negative control and baseline of activity. Using a type of binding reporter, gain or loss-of-signal activity can be used to understand changes in the signaling as they relate to the gene THBD. Furthermore, this assay endpoint can be referred to as a primary readout, because this assay has produced multiple assay endpoints where this one serves a signaling function. To generalize the intended target to other relatable targets, this assay endpoint is annotated to the gpcr intended target family, where the subfamily is rhodopsin-like receptor.
The levels of cell surface (or secreted, indicated by the prefix "s") biomarker endpoints were measured by ELISA. Overt cytotoxicity to cells in confluent adherent cultures (all systems other than the BT system) was assessed by measuring total protein levels using sulforhodamine B (SRB) staining in parallel cultures at the time of biomarker measurements, indicated as SRB endpoints. For proliferation assays for adherent cell types, individual cell types are cultured at sub-confluence and relative cell numbers quantified by SRB staining at time points optimized for each system (48 h: 3C and CASM3C systems; 72 h: BT and HDF3CGF systems; 96 h: SAg system). SRB was performed by staining cells with 0.1% SRB after fixation with 10% TCA and reading wells at 560 nm.Viability and proliferation of PBMC (T cells) was quantified by Alamar Blue reduction for the SAg and BT systems. For PBMC viability (referred to as PBMC Cytotoxicity within the assay endpoint names), cells were plated (75,000/well in a 96-well plate) and then chemical samples added for 1 h before addition of activators, SEB and TSST-1 (20 ng/mL final concentration each). Cells were incubated for 90 h. Then, Alamar Blue (20 uL/well) (Invitrogen, Cat DAL1100) was added for 6 h, and the plates were read with a fluorescence microplate reader at 546/580 nm (excitation/emission). For PBMC proliferation, cells were plated and activated as above but incubated for only 16 h prior to addition of Alamar Blue. Plates were read after 6 h.

| Compound | outcome | AC50 |
| --- | --- | --- |
| CCS(=O)(=O)c1cccnc1S(=O)(=O)NC(=O)Nc1nc(OC)cc(OC)n1 | inactive |  |
| CCCN(CCC)c1c([N+](=O)[O-])cc(C(F)(F)F)cc1[N+](=O)[O-] | inactive |  |
| CC(C)(C)C(O)C(Oc1ccc(Cl)cc1)n1cncn1 (stereo not given) | inactive |  |
| O=C(Nc1ccccc1)Nc1cnns1 | inactive |  |
| O=C(O)CCCOc1ccc(Cl)cc1Cl | inactive |  |
| CC[C@H](C)[C@H]1O[C@]2(C=C[C@@H]1C)C[C@@H]1C[C@@H](C/C=C(\C)[C@@H](O[C@H]3C[C@H](OC)[C@@H](O[C@H]4C[C@H](OC)[C@@H](O)[C@H](C)O4)[C@H](C)O3)[C@@H](C)/C=C/C=C3\CO[C@@H]4[C@H](O)C(C)=C[C@@H](C(=O)O1)[C@]34O)O2 (tested in a mixture with another compound) |  | 2.13 µM (active) |
| Oc1ccc(Cl)cc1Cc1ccccc1 | inactive | 31.8 µM (active) [middle of 5 runs] |
| CCCN(CCOc1c(Cl)cc(Cl)cc1Cl)C(=O)n1ccnc1 |  | 12 µM (active) |
| COP(=S)(OC)Oc1ccc([N+](=O)[O-])cc1 | inactive |  |
| CCC(C)(NC(=O)c1cc(Cl)c(C)c(Cl)c1)C(=O)CCl (stereo not given) | inactive |  |
| CCOC1Oc2ccc(OS(C)(=O)=O)cc2C1(C)C (stereo not given) | inactive |  |
| CNC(=O)Oc1cccc(N=CN(C)C)c1 | inactive |  |
| CN1CSC(=S)N(C)C1 |  | 5.21 µM (active) |
| O=C(NC(=O)c1c(F)cccc1F)Nc1ccc(OC(F)(F)C(F)OC(F)(F)F)c(Cl)c1 (stereo not given) | inactive |  |
| CC1(c2ccc(Oc3ccccc3)cc2)OC(=O)N(Nc2ccccc2)C1=O (stereo not given) | inactive |  |
| COC(=O)c1ccccc1S(=O)(=O)NC(=O)Nc1nc(C)nc(OC)n1 | inactive |  |
| O=C(O)C(F)(F)C(F)(F)C(F)(F)C(F)(F)C(F)(F)C(F)(F)C(F)(F)F | inactive |  |
| CC(C)N(C(=O)COc1nnc(C(F)(F)F)s1)c1ccc(F)cc1 | inactive |  |
| COP(=S)(OC)Oc1ccc(SC)c(C)c1 | inactive |  |
| Cc1[nH]c(=O)n(C(C)(C)C)c(=O)c1Cl | inactive |  |

| Compound | outcome | AC50 |
| --- | --- | --- |
| Oc1cc(Cl)ccc1Oc1ccc(Cl)cc1Cl | inactive |  |
| O=S(=O)(O)C(F)(F)C(F)(F)C(F)(F)C(F)(F)C(F)(F)C(F)(F)C(F)(F)C(F)(F)F | inactive |  |
| ClC1C(Cl)C(Cl)C(Cl)C(Cl)C1Cl (stereo not given) | inactive |  |
| Clc1ccccc1-c1nnc(-c2ccccc2Cl)nn1 | inactive |  |
| CCC(C)Nc1c([N+](=O)[O-])cc(C(C)(C)C)cc1[N+](=O)[O-] (stereo not given) | inactive |  |
| COC(=O)c1ccccc1CS(=O)(=O)NC(=O)Nc1nc(OC)cc(OC)n1 | inactive |  |
| COc1nn(CSP(=S)(OC)OC)c(=O)s1 | inactive |  |
| CCOCN(C(=O)CCl)c1c(C)cccc1CC | inactive |  |
| CCc1ccc(C(=O)NN(C(=O)c2cc(C)cc(C)c2)C(C)(C)C)cc1 | inactive |  |
| CCC(C)(C)C(=O)OC1=C(c2ccc(Cl)cc2Cl)C(=O)OC12CCCCC2 | inactive |  |
| COc1cc(OC)nc(NC(=O)NS(=O)(=O)c2cc(NC=O)ccc2C(=O)N(C)C)n1 | inactive |  |
| O=C1c2ccccc2C(=O)N1SC(Cl)(Cl)Cl | inactive |  |
| CCN(CC)C(=O)SCc1ccc(Cl)cc1 | inactive |  |
| O=C(O)COc1ccc(Cl)cc1Cl | inactive |  |
| CC(C)(C)C(O)/C(=C\c1ccc(Cl)cc1Cl)n1cncn1 (stereo not given) | inactive |  |
| C[C@H]1[C@H](c2ccc(Cl)cc2)SC(=O)N1C(=O)NC1CCCCC1 | inactive |  |
| O=[N+]([O-])/N=C1\NCCN1Cc1ccc(Cl)nc1 | inactive |  |
| CCOc1nc(NC)nc(NC(=O)NS(=O)(=O)c2ccccc2C(=O)OC)n1 | inactive |  |
| CC(C)OC(=O)Nc1cccc(Cl)c1 | inactive |  |

Source: PubChem BioAssay (EPA / NIEHS)
